Test results taken from PubChem BioAssay AID1159580 (chemical genetic matrix, 2015).
Values joined by “and” are separate entries in the source; they are usually repeats but may differ in a detail not shown here. Equal values may be shown once. The campaign covered roughly 5,500 compounds. About 2,000 (36%) were called active. Roughly 18% stayed inconclusive and do not appear here. Rule as the data show it: active = normalized growth mostly below about 0.91 (no sharp cut-off); inconclusive = no clear call, values can overlap the other calls; inactive = mostly above about 0.92. This is one part of the list.

Experiment: chemical genetic growth profiling, strain panel (AID 1159580);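 also: tested at 20 µM; growth read once vehicle control cultures reached saturation at 30 °C; 1 = growth at the plate median or of vehicle wells; lower values mean less growth of the strain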
Details: growth OD

Measured: normalized growth

COc1cc(-c2coc3cc(OCc4ccccc4)c(OC)c(O)c3c2=O)cc(O)c1OC
0.778 (active) and 1.02 (inactive): S. cerevisiae deletion strains, locus YJL095W, strain BCK1, stronger effect = lower value
inactive: S. cerevisiae deletion strains, locus YBR021W, strain FUR4, stronger effect = lower value 0.908 | S. cerevisiae deletion strains, locus YBR229C, strain ROT2, stronger effect = lower value 0.985 | S. cerevisiae deletion strains, locus YCL029C, strain bik1, stronger effect = lower value 0.962 | S. cerevisiae deletion strains, locus YDL101C, strain DUN1, stronger effect = lower value 0.918 | S. cerevisiae deletion strains, locus YDL185W, strain tfp1, stronger effect = lower value 0.968 | S. cerevisiae deletion strains, locus YDR101C, strain arx1, stronger effect = lower value 0.958 | S. cerevisiae deletion strains, locus YDR150W, strain NUM1, stronger effect = lower value 0.911 | S. cerevisiae deletion strains, locus YDR388W, stronger effect = lower value 0.954 | S. cerevisiae deletion strains, locus YER110C, stronger effect = lower value 1 | S. cerevisiae deletion strains, locus YER155C, strain BEM2, stronger effect = lower value 0.946 | S. cerevisiae deletion strains, locus YGL078C, strain dbp3, stronger effect = lower value 0.937 | S. cerevisiae deletion strains, locus YGR252W, strain gcn5, stronger effect = lower value 0.81 | S. cerevisiae deletion strains, locus YHR079C, strain IRE1 (second series), stronger effect = lower value 0.967 | S. cerevisiae deletion strains, locus YHR079C, strain IRE1, stronger effect = lower value 1.01 | S. cerevisiae deletion strains, locus YHR094C, strain hxt1, stronger effect = lower value 1 | S. cerevisiae deletion strains, locus YIL073C, strain SPO22, stronger effect = lower value 0.685 | S. cerevisiae deletion strains, locus YIL125W, strain kgd1, stronger effect = lower value 1 | S. cerevisiae deletion strains, locus YIR030C, strain dcg1, stronger effect = lower value 0.979 | S. cerevisiae deletion strains, locus YJL134W, strain LCB3, stronger effect = lower value 0.981 | S. cerevisiae deletion strains, locus YJL168C, strain set2, stronger effect = lower value 0.993 | S. cerevisiae deletion strains, locus YJR066W, strain TOR1, stronger effect = lower value 0.95 | S. cerevisiae deletion strains, locus YKL009W, strain mrt4, stronger effect = lower value 0.922 | S. cerevisiae deletion strains, locus YKL068W, stronger effect = lower value 1.02 | S. cerevisiae deletion strains, locus YKL085W, strain MDH1 (second series), stronger effect = lower value 0.996 | S. cerevisiae deletion strains, locus YKL085W, strain MDH1, stronger effect = lower value 0.996 | S. cerevisiae deletion strains, locus YLR039C, strain RIC1, stronger effect = lower value 0.86 | S. cerevisiae deletion strains, locus YLR102C, strain apc9, stronger effect = lower value 0.998 | S. cerevisiae deletion strains, locus YLR113W, strain HOG1, stronger effect = lower value 1.02 | S. cerevisiae deletion strains, locus YLR262C, strain YPT6, stronger effect = lower value 0.857 | S. cerevisiae deletion strains, locus YLR268W, strain sec22, stronger effect = lower value 0.903 | S. cerevisiae deletion strains, locus YML032C, strain rad52, stronger effect = lower value 0.956 | S. cerevisiae deletion strains, locus YML124C, strain tub3, stronger effect = lower value 0.964 | S. cerevisiae deletion strains, locus YMR078C, strain ctf18, stronger effect = lower value 1.01 | S. cerevisiae deletion strains, locus YMR263W, strain SAP30, stronger effect = lower value 0.893 | S. cerevisiae deletion strains, locus YMR307W, strain GAS1, stronger effect = lower value 0.736 | S. cerevisiae deletion strains, locus YNL183C, strain NPR1, stronger effect = lower value 0.972 | S. cerevisiae deletion strains, locus YNL250W, strain rad50, stronger effect = lower value 0.945 | S. cerevisiae deletion strains, locus YNL271C, strain bni1, stronger effect = lower value 0.979 | S. cerevisiae deletion strains, locus YNL298W, strain CLA4, stronger effect = lower value 0.989 | S. cerevisiae deletion strains, locus YNR052C, strain pop2, stronger effect = lower value 0.951 | S. cerevisiae deletion strains, locus YOL012C, strain htz1 0.39 | S. cerevisiae deletion strains, locus YOL147C, strain pex11, stronger effect = lower value 0.955 | S. cerevisiae deletion strains, locus YOR136W, strain idh2, stronger effect = lower value 0.97 | S. cerevisiae deletion strains, locus YOR144C, strain elg1, stronger effect = lower value 0.988 | S. cerevisiae deletion strains, locus YOR184W, strain ser1, stronger effect = lower value 0.896 | S. cerevisiae deletion strains, locus YOR231W, strain MKK1, stronger effect = lower value 1.02 | S. cerevisiae deletion strains, locus YOR316C, strain cot1, stronger effect = lower value 0.996 | S. cerevisiae deletion strains, locus YPL241C, strain CIN2, stronger effect = lower value 0.974 | S. cerevisiae deletion strains, locus YPL256C, strain CLN2, stronger effect = lower value 1 | S. cerevisiae deletion strains, locus YPR119W, strain clb2, stronger effect = lower value 1 | S. cerevisiae deletion strains, locus YPR141C, strain kar3, stronger effect = lower value 1.01
0.808 (active) and 1.01 (inactive): S. cerevisiae deletion strains, locus YHR030C, strain SLT2, stronger effect = lower value
active: S. cerevisiae deletion strains, locus YAL013W, strain DEP1, stronger effect = lower value 0.788 | S. cerevisiae deletion strains, locus YDL035C, strain GPR1, stronger effect = lower value 0.757 | S. cerevisiae deletion strains, locus YDL074C, strain BRE1, stronger effect = lower value 0.764 | S. cerevisiae deletion strains, locus YDL192W, strain arf1, stronger effect = lower value 0.864 | S. cerevisiae deletion strains, locus YDR162C, strain NBP2, stronger effect = lower value 0.714 | S. cerevisiae deletion strains, locus YDR318W, strain mcm21, stronger effect = lower value 0.877 | S. cerevisiae deletion strains, locus YDR502C, strain sam2, stronger effect = lower value 0.901 | S. cerevisiae deletion strains, locus YEL061C, strain CIN8, stronger effect = lower value 0.821 | S. cerevisiae deletion strains, locus YER167W, strain BCK2, stronger effect = lower value 0.879 | S. cerevisiae deletion strains, locus YGL086W, strain mad1, stronger effect = lower value 0.841 | S. cerevisiae deletion strains, locus YGL248W, strain PDE1, stronger effect = lower value 0.787 | S. cerevisiae deletion strains, locus YGR135W, strain pre9, stronger effect = lower value 0.836 | S. cerevisiae deletion strains, locus YHR129C, strain ARP1, stronger effect = lower value 0.783 | S. cerevisiae deletion strains, locus YHR200W, strain rpn10, stronger effect = lower value 0.883 | S. cerevisiae deletion strains, locus YIL066C, strain RNR3, stronger effect = lower value 0.733 | S. cerevisiae deletion strains, locus YJL187C, strain SWE1 (second series), stronger effect = lower value 0.837 | S. cerevisiae deletion strains, locus YJR043C, strain POL32, stronger effect = lower value 0.747 | S. cerevisiae deletion strains, locus YKR001C, strain vps1, stronger effect = lower value 0.88 | S. cerevisiae deletion strains, locus YLR058C, strain SHM2, stronger effect = lower value 0.863 | S. cerevisiae deletion strains, locus YLR330W, strain CHS5, stronger effect = lower value 0.827 | S. cerevisiae deletion strains, locus YLR342W, strain FKS1 (second series), stronger effect = lower value 0.785 | S. cerevisiae deletion strains, locus YLR371W, strain rom2, stronger effect = lower value 0.86 | S. cerevisiae deletion strains, locus YLR418C, strain cdc73, stronger effect = lower value 0.705 | S. cerevisiae deletion strains, locus YML016C, strain PPZ1, stronger effect = lower value 0.846 | S. cerevisiae deletion strains, locus YMR223W, strain ubp8, stronger effect = lower value 0.877 | S. cerevisiae deletion strains, locus YNL067W, strain RPL9B, stronger effect = lower value 0.829 | S. cerevisiae deletion strains, locus YNL153C, strain GIM3, stronger effect = lower value 0.843 | S. cerevisiae deletion strains, locus YNL233W, strain BNI4, stronger effect = lower value 0.796 | S. cerevisiae deletion strains, locus YNL307C, strain MCK1, stronger effect = lower value 0.844 | S. cerevisiae deletion strains, locus YNL322C, strain KRE1, stronger effect = lower value 0.823 | S. cerevisiae deletion strains, locus YOL006C, strain TOP1, stronger effect = lower value 0.449 | S. cerevisiae deletion strains, locus YOR061W, strain CKA2, stronger effect = lower value 0.848 | S. cerevisiae deletion strains, locus YOR069W, strain VPS5, stronger effect = lower value 0.834 | S. cerevisiae deletion strains, locus YPR163C, strain tif3, stronger effect = lower value 0.837 | S. cerevisiae deletion strains, locus YPR167C, strain met16, stronger effect = lower value 0.871 | S. cerevisiae deletion strains, strain wtn01, stronger effect = lower value 0.849 | S. cerevisiae strains, strain wild type, stronger effect = lower value 0.663
